Here are results for six molecules from PubChem BioAssay (EPA / NIEHS).

Read-out in assay [1]: TIMP metallopeptidase inhibitor 1 (TIMP1), TIMP1 (gene 7076)
Nature of the assay: BSK_hDFCGF_TIMP1: BioMAP Diversity Plus: hDFCGF Assay for TIMP metallopeptidase inhibitor 1 (TIMP1) Biomarker Activity (AID 2283062). The settings on record: primary human foreskin fibroblasts; actives raise or lower the signal. In outline:
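Primary human foreskin fibroblasts in the hDFCGF system were dosed with compound for 24 h, then TIMP-1 was measured by ELISA. Activity was fitted bidirectionally relative to DMSO control; parallel SRB staining assessed cytotoxicity.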

Read-out in assay [2]: Monokine induced gamma interferon (MIG), CXCL9 (gene 4283)
Nature of the assay: BSK_hDFCGF_MIG: BioMAP Diversity Plus: hDFCGF Assay for Monokine induced gamma interferon (MIG) Biomarker Activity (AID 2283063). The settings on record: primary human foreskin fibroblasts; actives raise or lower the signal. In outline:
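ELISA read-out of MIG from primary human dermal fibroblasts 24 h post-dosing. Gain or loss of signal fitted bidirectionally, DMSO as baseline.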

Read-out in assay [3]: Matrix Metallopeptidase 1 (MMP1), MMP1 (gene 4312)
Nature of the assay: BSK_hDFCGF_MMP1: BioMAP Diversity Plus: hDFCGF Assay for Matrix Metallopeptidase 1 (MMP1) Biomarker Activity (AID 2283064). To be noted: primary human foreskin fibroblasts; actives raise or lower the signal. In outline:
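ELISA read-out of MMP1 from human foreskin fibroblasts (primary skin cells), 24 h post-dose. Gain or loss of signal was fitted bidirectionally versus DMSO negative control; cytotoxicity was checked by SRB in parallel cultures.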

Read-out in assay [4]: Vascular cell adhesion molecule 1 (VCAM1), VCAM1 (gene 7412)
Nature of the assay: BSK_hDFCGF_VCAM1: BioMAP Diversity Plus: hDFCGF Assay for Vascular cell adhesion molecule 1 (VCAM1) Biomarker Activity (AID 2283065).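 For AC50: VCAM-1 protein level quantified by ELISA after 24 h chemical exposure.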 The settings on record: primary human foreskin fibroblasts; actives raise or lower the signal. In outline: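 Primary human foreskin fibroblasts (hDFCGF system) were dosed with chemical and VCAM-1 was measured by ELISA 24 h later. Bidirectional curve fitting used DMSO as negative control and activity baseline.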

Read-out in assay [5]: Plasminogen activator inhibitor-1 (PAI1), SERPINE1 (gene 5054)
The assay can be described thus: BSK_hDFCGF_PAI1: BioMAP Diversity Plus: hDFCGF Assay for Plasminogen activator inhibitor-1 (PAI1) Biomarker Activity (AID 2283066). The settings on record: primary human foreskin fibroblasts; actives raise or lower the signal. In outline: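 PAI-1 levels in human dermal foreskin fibroblasts were quantified by ELISA 24 h after dosing, with gain or loss analysed against DMSO. Overt cytotoxicity was checked by sulforhodamine B total-protein staining in parallel cultures.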

Read-out in assay [6]: Intercellular Adhesion Molecule 1 (ICAM1), ICAM1 (gene 3383)
The assay can be described thus: BSK_KF3CT_ICAM1: BioMAP Diversity Plus: KF3CT Assay for Intercellular Adhesion Molecule 1 (ICAM1) Biomarker Activity (AID 2283067). To be noted: primary human keratinocytes with fibroblasts; actives raise or lower the signal. In outline: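 Human keratinocyte plus foreskin fibroblast primary co-culture was exposed to chemical for 24 h. ICAM-1 was then quantified by ELISA, and the data were fit bidirectionally against DMSO as the negative control and baseline.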

Read-out in assay [7]: Interferon-gamma inducible Protein 10 (IP10), CXCL10 (gene 3627)
Nature of the assay: BSK_KF3CT_IP10: BioMAP Diversity Plus: KF3CT Assay for Interferon-gamma inducible Protein 10 (IP10) Biomarker Activity (AID 2283068). To be noted: primary human keratinocytes with fibroblasts; actives raise or lower the signal. In outline: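 In a primary skin co-culture of keratinocytes and fibroblasts, IP-10 is quantified by ELISA at 24 h after dosing. SRB staining of parallel wells monitors overt toxicity. Curves are fitted both directions against DMSO.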

The nature of assay [8]: BSK_KF3CT_SRB: Viability Assessment in the BioMAP Diversity Plus: KF3CT Assay (AID 2283069).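 Note: read 24 h after compound addition.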 The settings on record: primary human keratinocytes with fibroblasts. In outline: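 SRB read-out at 560 nm (0.1% stain, TCA-fixed cells) gauges overt cytotoxicity in a human skin keratinocyte–fibroblast co-culture 24 h post-dosing. Signal change was fitted bidirectionally relative to DMSO control.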

Read-out in assay [9]: Interleukin-1 alpha (IL1a), IL1A (gene 3552)
Nature of the assay: BSK_KF3CT_IL1a: BioMAP Diversity Plus: KF3CT Assay for Interleukin-1 alpha (IL1a) Biomarker Activity (AID 2283070). The settings on record: primary human keratinocytes with fibroblasts; actives raise or lower the signal. In outline: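 Primary skin co-culture (keratinocytes, foreskin fibroblasts), 24 h exposure; ELISA for IL-1a; bidirectional curve fit vs DMSO.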

Read-out in assay [10]: TIMP metallopeptidase inhibitor 2 (TIMP2), TIMP2 (gene 7077)
Nature of the assay: BSK_KF3CT_TIMP2: BioMAP Diversity Plus: KF3CT Assay for TIMP metallopeptidase inhibitor 2 (TIMP2) Biomarker Activity (AID 2283071). To be noted: primary human keratinocytes with fibroblasts; actives raise or lower the signal. In outline: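 TIMP-2 measured by ELISA at 24 h in human keratinocyte/fibroblast primary co-cultures exposed to chemicals. Both increases and decreases were fitted against DMSO. Parallel cultures were stained with SRB for total protein as an overt-cytotoxicity check.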

Read-out in assay [11]: Transforming growth factor beta 1 (TGFb1), TGFB1 (gene 7040)
The assay can be described thus: BSK_KF3CT_TGFb1: BioMAP Diversity Plus: KF3CT Assay for Transforming growth factor beta 1 (TGFb1) Biomarker Activity (AID 2283072). The settings on record: primary human keratinocytes with fibroblasts; actives raise or lower the signal. In outline:
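ELISA quantifies TGF-b1 at 24 h post-dose in a primary human skin co-culture of keratinocytes and fibroblasts, with gain or loss judged against DMSO. Parallel SRB total-protein staining flags overt cytotoxicity.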

Read-out in assay [12]: C-C motif chemokine 2 (Homo sapiens) (UniProt P13500)
Nature of the assay: BSK_KF3CT_MCP1: BioMAP Diversity Plus: KF3CT Assay for Monocyte Chemoattractant Protein 1 (MCP1/CCL2) Biomarker Activity (AID 2283073). The settings on record: primary human keratinocytes with fibroblasts; actives raise or lower the signal. In outline: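 Human keratinocyte plus foreskin fibroblast primary co-culture exposed to chemical for 24 h. MCP-1 levels measured by ELISA. Bidirectional curve fitting relative to DMSO negative control as baseline.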

Read-out in assay [13]: Matrix Metallopeptidase 9 (MMP9), MMP9 (gene 4318)
The assay can be described thus: BSK_KF3CT_MMP9: BioMAP Diversity Plus: KF3CT Assay for Matrix Metallopeptidase 9 (MMP9) Biomarker Activity (AID 2283074).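 For AC50: MMP9 protein level quantified by ELISA in the co-culture.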 The settings on record: primary human keratinocytes with fibroblasts; actives raise or lower the signal. In outline: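 ELISA read-out of MMP-9 at 24 h post-dosing in a co-culture of human skin keratinocytes and foreskin fibroblasts. Gain or loss of signal was fitted in both directions against DMSO.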

Read-out in assay [14]: urokinase plasminogen activator (uPA), PLAU (gene 5328)
Nature of the assay: BSK_KF3CT_uPA: BioMAP Diversity Plus: KF3CT Assay for urokinase plasminogen activator (uPA) Biomarker Activity (AID 2283075). To be noted: primary human keratinocytes with fibroblasts; actives raise or lower the signal. In outline: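 Skin co-culture (keratinocytes + foreskin fibroblasts), human primary; 24 h post-dose; uPA by ELISA; gain/loss fit vs DMSO baseline.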

Read-out in assay [15]: CD40, CD40 (gene 958)
Nature of the assay: BSK_LPS_CD40: BioMAP Diversity Plus: LPS Assay for CD40 Biomarker Activity (AID 2283076). To be noted: primary human HUVEC with PBMC; actives raise or lower the signal. In outline:
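Primary human umbilical vein endothelial cells co-cultured with peripheral blood mononuclear cells, LPS-stimulated, were dosed with chemical and read 24 h later. CD40 levels were measured by ELISA and fitted bidirectionally against DMSO as negative control and baseline.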

Read-out in assay [16]: Interleukin-8 (IL8), CXCL8 (gene 3576)
Nature of the assay: BSK_LPS_IL8: BioMAP Diversity Plus: LPS Assay for Interleukin-8 (IL8) Biomarker Activity (AID 2283078). To be noted: primary human HUVEC with PBMC; actives raise or lower the signal. In outline:
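Human umbilical vein endothelial cells co-cultured with PBMC were stimulated with LPS; IL-8 levels were measured by ELISA 24 h after chemical dosing. Activity was fitted bidirectionally against DMSO as negative control and baseline.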

The nature of assay [17]: BSK_LPS_SRB: Viability Assessment in the BioMAP Diversity Plus: LPS Assay (AID 2283079).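 Note: total protein by sulforhodamine B absorbance as a cytotoxicity measure; measured one day after compound addition.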 The settings on record: primary human HUVEC with PBMC. In outline: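 Human umbilical vein endothelial cells co-cultured with PBMC (LPS system) were dosed for 24 h. Total protein was stained with 0.1% sulforhodamine B after 10% TCA fixation, read at 560 nm, and fitted bidirectionally against DMSO baseline.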

Read-out in assay [18]: Interleukin-1 alpha (IL1a), IL1A (gene 3552)
The assay can be described thus: BSK_LPS_IL1a: BioMAP Diversity Plus: LPS Assay for Interleukin-1 alpha (IL1a) Biomarker Activity (AID 2283080). The settings on record: primary human HUVEC with PBMC; actives raise or lower the signal. In outline:
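Human umbilical vein endothelial cells co-cultured with peripheral blood mononuclear cells were LPS-stimulated and exposed to test chemicals for 24 h. IL-1 alpha was quantified by ELISA, with bidirectional curve fitting against DMSO as the negative control and baseline.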

Read-out in assay [19]: Monocyte Chemoattractant Protein-1 (MCP1), CCL2 (gene 6347)
The assay can be described thus: BSK_LPS_MCP1: BioMAP Diversity Plus: LPS Assay for Monocyte Chemoattractant Protein-1 (MCP1) Biomarker Activity (AID 2283081).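 For AC50: co-culture stimulated with LPS; secreted MCP-1 protein quantified by ELISA in culture supernatant.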 To be noted: primary human HUVEC with PBMC; actives raise or lower the signal. In outline:
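HUVEC plus PBMC co-culture (human primary cells, LPS system) exposed to test chemical for 24 h; MCP-1 measured by ELISA. Bidirectional curve fitting against DMSO baseline; parallel SRB total-protein staining flags overt cytotoxicity.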

Read-out in assay [20]: E-selectin (Homo sapiens) (UniProt P16581)
Nature of the assay: BSK_LPS_Eselectin: BioMAP Diversity Plus: LPS Assay for Eselectin Biomarker Activity (AID 2283077). The settings on record: primary human HUVEC with PBMC; actives raise or lower the signal. In outline:
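Human umbilical vein endothelial cells co-cultured with peripheral blood mononuclear cells under LPS stimulation; E-selectin measured by ELISA 24 h after chemical dosing. Activity fitted bidirectionally against DMSO as negative control and baseline.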

SMILES strings stand for the structures. The source made the active and inactive calls. Rule for the calls: active = hit-call score of the fitted dose curve at least 0.9, where 1 is the maximum; inactive = score below 0.9.

E-selectin (Homo sapiens), sequence (P16581 whole entry, looked up): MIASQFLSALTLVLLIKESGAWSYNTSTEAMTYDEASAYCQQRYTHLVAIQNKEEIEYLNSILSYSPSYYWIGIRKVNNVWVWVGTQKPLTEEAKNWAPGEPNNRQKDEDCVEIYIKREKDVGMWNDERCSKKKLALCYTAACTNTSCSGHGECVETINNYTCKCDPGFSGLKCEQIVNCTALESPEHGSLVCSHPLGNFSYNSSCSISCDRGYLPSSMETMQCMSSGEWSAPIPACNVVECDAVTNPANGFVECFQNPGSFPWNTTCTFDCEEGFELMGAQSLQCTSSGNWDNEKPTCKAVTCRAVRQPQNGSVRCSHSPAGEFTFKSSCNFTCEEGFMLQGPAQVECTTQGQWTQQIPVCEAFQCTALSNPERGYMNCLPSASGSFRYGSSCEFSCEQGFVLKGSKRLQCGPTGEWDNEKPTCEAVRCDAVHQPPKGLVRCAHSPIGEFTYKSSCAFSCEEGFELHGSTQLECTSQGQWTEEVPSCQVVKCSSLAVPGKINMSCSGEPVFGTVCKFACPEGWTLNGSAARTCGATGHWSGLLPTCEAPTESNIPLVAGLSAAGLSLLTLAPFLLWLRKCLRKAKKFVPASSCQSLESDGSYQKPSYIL

For `COCCOc1cc2cc(C(=O)NC3CCN(C(C)C)CC3)n(CC(=O)Nc3ccc(Cl)cn3)c2cn1`, the outcome in assay [1], in assay [2], in [3], in assay [4], in [5] and in [6] was inactive. The outcome in assay [7], in [8], in assay [9], in assay [10], in [11] and in assay [12] was inactive. Further, the result in [13], in assay [14], in assay [15], in assay [16], in assay [17] and in assay [18] was inactive. Besides, the outcome in assay [19] was inactive.

As to `Cn1c(=O)c2c(ncn2C)n(C)c1=O`, the result in assay [1], in assay [2], in assay [3], in [5], in assay [6] and in assay [7] was inactive. In addition, the result in assay [8], in [9], in assay [10], in [11], in assay [12] and in assay [13] was inactive. Besides, the outcome in [14], in assay [15], in assay [20], in assay [16], in [17] and in [18] was inactive. Further, the result in assay [19] was inactive.

With `CC(O)CN(CCN(CC(C)O)CC(C)O)CC(C)O` (stereo unspecified), the result in assay [1], in [2], in assay [3], in assay [4], in assay [5] and in assay [6] was inactive. For the same molecule, the outcome in assay [8], in [9], in assay [10], in assay [11], in assay [12] and in [13] was inactive. Further, the result in assay [14], in assay [15], in [20], in assay [16], in assay [17] and in [18] was inactive. The outcome in [19] was inactive.

`COc1ccc(-n2nc(C(F)F)cc2-c2ccc(S(C)=O)cc2)cc1` (stereo unspecified): the result in [1], in [2], in assay [3], in [4], in [5] and in assay [6] was inactive. Moreover, the result in assay [7], in assay [8], in [9], in assay [10], in [11] and in [12] was inactive. In addition, the outcome in assay [14], in assay [20], in [16], in assay [17] and in [19] was inactive. For the same molecule, the AC50 is 1.7 µM (active) in assay [15] and 4.92 µM (active) in assay [18].

Turning to `CCOC(=O)c1ccc(C2CCC(NC[C@H](O)COc3ccc(O)c(NS(C)(=O)=O)c3)CC2)cc1` (stereo partly specified), the AC50 is 13.4 µM (active) in assay [1]; 24.7 µM (active) in [2]; 15.7 µM (active) in assay [3]; 8.27 µM (active) in assay [4]; 8.8 µM (active) in [5]; 18.7 µM (active) in assay [11]. Besides, the AC50 in assay [13] was 27.2 µM (active); in [16] it was 30.9 µM (active); in [17], 26.1 µM (active); in assay [18] it was 29.9 µM (active); in [19] it was 34.1 µM (active). Moreover, the result in [6], in assay [9], in [10], in assay [12], in assay [14] and in [15] was inactive. Besides, the outcome in [20] was inactive.

In the case of `Cc1[nH]cnc1C[C@H]1CCc2c(C)c3ccccc3n2C1=O`, the result in assay [1], in [2], in [3], in assay [4], in [5] and in assay [6] was inactive. Besides, the outcome in assay [7], in assay [9], in assay [10], in [11], in assay [12] and in assay [14] was inactive. For the same molecule, the result in [18] was inactive. The AC50 was 27.8 µM (active) in assay [15], 24.3 µM (active) in assay [16], 26.2 µM (active) in assay [17] and 27 µM (active) in assay [19].
